CHX counter – counter-screen hit for Shiga toxin inhibitors, cycloheximide; hit rate 12% among 300,000; max response, %; cell reporter, cycloheximide protein synthesis inhibition counterscreen; in the data active = max response mostly above about 13%, no sharp cut-off; inactive = mostly below about 14%; also: read at 38.3 µM for the half of the compounds with a filed dose; 0% is about no effect
Pf growth 48h – P. falciparum growth inhibition at 48 hours (one generation). P. falciparum luciferase growth in erythrocytes, 48 h. Potency, µM (top dose mostly 28.7 µM), inactives show at the highest dose activity change, negative = inhibition, most hits filed as inhibitors. hit rate 5.9% among 310,000; also: potency is read from the fitted curve at half-maximal effect; % is scaled to controls: 0 for no effect and ±100 for the full control effect
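Read-out is firefly luciferase luminescence from an integrated reporter in P. falciparum, so falling signal marks reduced parasite growth. Infected erythrocytes were at 2% hematocrit and 0.1% parasitemia (final) in Albumax-supplemented RPMI 1640.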
Pf growth 96h – P. falciparum growth inhibition at 96 hour, primary screen for plastid delayed-death inhibitors; P. falciparum luciferase reporter growth, 96 h; Potency, µM (top dose mostly 28.7 µM), for inactives: at the highest dose activity change, negative = inhibition, usual class: inhibitors; hit rate 6.9% among 320,000; also: potency is read from the fitted curve at half-maximal effect; % is scaled to controls: 0 for no effect and ±100 for the full control effect
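Luminescence readout: decreased luciferase signal marks inhibited growth of reporter-expressing P. falciparum in infected red cells (2% hematocrit, 0.05% parasitemia final), exposed to compound two generations (96 h, 37 C, 5% CO2).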
Shiga toxin inh – Shiga toxin inhibition. Vero cells, Shiga toxin protein synthesis inhibition reporter. inhibition, % at 38.7 µM. hit rate 9.2% among 290,000. AID 2315; in the data active = inhibition mostly above about 28%, no sharp cut-off; inactive = mostly below about 43%; also: 0% is about no effect
SARS PLpro yeast – SARS-CoV PLP inhibition in yeast; S. cerevisiae expressing SARS-CoV PLpro, growth rescue; Potency, µM (top dose mostly 32.9 µM), for the others: at the highest dose activity, positive = growth rescue, usual class: activators; hit rate 0.19% among 330,000; calls by dose curve; also: potency is read from the fitted curve at half-maximal effect; 0% is about no effect; nearly all actives have a fitted effect of over 55% in size
NS1 function inh – influenza NS1 inhibition. hit rate 0.4% among 270,000. Potency, µM (top dose mostly 46.1 µM), for the others: top-dose activity, positive = more growth; calls by dose curve; also: potency is read from the fitted curve at half-maximal effect; actives are rising curves; nearly all actives have a fitted effect of over 50% in size
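Compounds were scored for reversing the slow growth caused by influenza A NS1 in S. cerevisiae, measured by optical density at 600 nm. Assay medium contained 2% galactose at pH 6.0; NS1-free yeast of the same strain were the positive control.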
Starred values were filed as active, the others as inactive; ? = inconclusive; / = not tested or not shown; [ ] = remark or other dose. Only some compounds are listed: those with a hit (about 21% of all), similar ones and a draw of the others. Unless noted, calls follow the shape of the dose curve; as a rule, active = well fitted inhibition curve with a large enough effect; inconclusive = small, poorly fitted or top-dose-only effect, or another doubt; inactive = no such curve, though single readings can be large or run the other way.

SMILES	CHX counter	Pf growth 48h	Pf growth 96h	Shiga toxin inh	SARS PLpro yeast	NS1 function inh
O=C(NCCCN1CCCC1=O)c1ccc2c(c1)NC(=O)c1ccccc1S2	-7	/	-13%	-9	3%	5%
O=C(O)C1CCC(=O)N1C(=O)OCc1ccccc1 (stereo unspecified)	-1	-12%	36%	-2	-1%	0%
O=C(N/N=C/c1ccc2c(c1)OCO2)c1sc2cc(Cl)ccc2c1Cl	6	14%	-26%	-11	17%	0%
COc1ccc(-c2cc(C(=O)N3CCCCCC3)c3cc(C)ccc3n2)cc1	2	?	13µM*	-5	-7%	-64%
O=C(Nc1ccc(CN2CCOCC2)cc1)c1ccc(-c2ccc(Br)cc2)o1	-1	1.9µM*	9%	-6	-2%	-4%
COc1ccc(CC(C)Nc2cccc(SC)c2)cc1 (stereo unspecified)	-3	-2%	8.3µM*	-3	-10%	5%
CC(C)Cc1nnc(NC(=O)CSc2ccccn2)s1	23*	/	?	19	6%	-12%
CCOC(=O)N1CCC(N2Cc3cccc(C(=O)Nc4cccc(F)c4)c3C2=O)CC1	-5	?	?	13	2%	/
CC1=C(C(=O)Nc2ccc(Cl)cc2)C(c2ccncc2)C(C#N)=C(SCC(N)=O)N1 (stereo unspecified)	-3	/	?	-10	6%	5%
CCOc1ccc(-n2c(SC)nc3c(c2=O)SCC3)cc1	-3	-8%	?	-11	-4%	2%
CSc1ccccc1OCc1cc(C(=O)NCC(C)(C)N2CCOCC2)no1	8	?	?	55	1%	-7%
O=C(Cc1ccc(Br)cc1)Nc1ccc(Cl)cc1	25*	?	-80%	24	-7%	/
Cc1ccc(-c2csc(NC(=O)c3ccc(Br)cc3)c2C(=O)O)cc1	13	/	4%	15	-1%	-1%
O=C(Nc1ccc2nc3n(c(=O)c2c1)CCCCC3)C(=O)N1CCN(c2ccccc2F)CC1	-8	?	68%	-7	4%	7%
NS(=O)(=O)OCC(Cc1ccccc1)N1C(=O)c2ccccc2C1=O (stereo unspecified)	-2	24%	-16%	-4	4%	5%
COC(=O)c1ccc(C2c3[nH]c4ccccc4c3C[C@H]3C(=O)N(C4CC4)CC(=O)N23)cc1 (stereo partly specified)	-5	?	?	-12	0%	4%
NC(=O)c1cnn(-c2ccc3ccccc3c2)c1N	24*	102%	155%	39	1%	/
CC(=O)c1c(C)[nH]c(C2=NNC(=NCc3ccccc3)SC2)c1C	15	?	-37%	23	-2%	/
CC(C)Cn1c(-c2csc3c2CCCC3)n[nH]c1=S	8	12µM*	?	13	-3%	-66%
CCOC(=O)c1nn(-c2ccc(C)c(C)c2)c(=O)c(C#N)c1C	-2	7%	21%	/	3%	20%
CCN(CC)C(=O)CSc1nc(-c2ccc(C)cc2)nc2c1COC(C)(C)C2	20*	/	?	15	3%	1%
CC(OC(=O)CCN1C(=O)C2CC=CCC2C1=O)C(=O)Nc1cccc(Cl)c1 (stereo unspecified)	/	47%	0%	/	-5%	/
COc1ccc(NC(=O)CSc2n[nH]c(CNc3cccc(C)c3)n2)cc1	10	28%	?	14	-4%	-6%
COc1ccc(CCNC(=S)N2CCN(S(=O)(=O)c3ccccc3)CC2)cc1	/	10µM*	?	/	6%	/
O=C(Nc1nnc(SCC(=O)N2CCCCC2)s1)c1c(F)cccc1F	9	24%	5%	-3	7%	6%
SMILES	CHX counter	Pf growth 48h	Pf growth 96h	Shiga toxin inh	SARS PLpro yeast	NS1 function inh
COc1ccc(Cl)cc1NC(=O)COC(=O)c1cc(NS(=O)(=O)c2cccs2)ccc1O	6	0%	8%	-2	0%	20%
Cc1nn(C)cc1/C=N/NC(=O)C(C)(C)Oc1ccc(Cl)cc1	-2	4%	/	-16	-6%	-2%
CCC[C@@H](CNC)NC[C@H](Cc1ccccc1)NCCCCc1ccccc1	-7	?	1.7µM*	-11	-11%	-9%
O=C(C1=C[C@@H](c2ccccc2)C[C@@H](OCc2ccc(CO)cc2)O1)N1CCCCCCC1	2	?	8.3µM*	-4	-1%	-1%
O=C(NCc1ccccn1)Nc1ccccc1C(F)(F)F	15*	6%	-25%	17	2%	-6%
O=C(O)c1ccccc1-c1ccc(/C=C2\SC(=O)N(c3ccccc3)C2=O)o1	15*	98%	?	/	-6%	12%
[O-]/[N+](=C/c1ccco1)c1ccccc1	23*	15%	?	40	-1%	-27%
COC(=O)c1ccc2[nH]c(C)cc(=O)c2c1	-3	-7%	7%	30	-10%	-2%
CC(=O)OCCCn1c(C)[n+](C)c2cc(Cl)c(Cl)cc21	-2	5.2µM*	37%	-2	-1%	-1%
O=C(NCc1ccccc1CN1CCCC1)C1CCN(C(=O)c2ccc(F)cc2)CC1	/	?	-8%	/	-1%	/
CCc1c(C)nc2cc(-c3ccc(OC)cc3)[nH]n2c1=O	32*	?	10%	130*	0%	3%
Clc1cccc(Cl)c1Cn1cnc2c(N3CCCCCC3)ncnc21	-1	10µM*	/	-13	-2%	-11%
C=CCSc1nc2ccccc2n1C(=O)/C=C/c1ccc(OC)c(OC)c1	0	?	27%	-9	-1%	17%
CCC(C)Sc1nnc(NS(=O)(=O)Cc2ccccc2)s1 (stereo unspecified)	15*	-13%	?	22	3%	?
Cc1ccc(OCc2nnc(SCc3nc4ccccc4[nH]3)n2Cc2ccco2)cc1	-4	?	6.6µM*	21	-4%	-94%
C(=N\Nc1nncc2ccccc12)/c1ccccc1	50*	154%	0%	73*	-3%	-9%
Cc1ccc(NCc2nnc(SC(C)C(=O)N/N=C/c3ccc(C)o3)n2-c2ccccc2)cc1 (stereo unspecified)	-3	17%	?	-14	-30%	15%
Cc1ccc(/C=N/c2sc(Cc3ccccc3)c(C)c2C(N)=O)o1	-4	2%	?	-6	-4%	-3%
Cc1ccc(-c2cc(-c3ccc(F)cc3)n[nH]2)c(O)c1	51*	0%	?	101*	-17%	-78%
O=S(=O)(N/N=C\c1ccccc1O)c1ccc(Cl)cc1	27*	1%	?	51	4%	-35%

Assay outcomes: PubChem, National Center for Advancing Translational Sciences (NCATS)
